# Experimental data: publication PMC10954555
# Tests used:
# [1] = target: Large ribosomal subunit protein uL5 (UniProt P62913); assay: cross-linking mass spectrometry; other
# Actin, cytoplasmic 2 = Actin, cytoplasmic 2 (UniProt P63261); assay: other; cross-linking mass spectrometry; other
# [2] = target: Bromodomain-containing protein 3 (UniProt Q15059); assay: other; cross-linking mass spectrometry; other
# [3] = target: DNA-directed RNA polymerase II subunit RPB3 (UniProt P19387); assay: other; cross-linking mass spectrometry; other
# [4] = target: DNA-directed RNA polymerase II subunit RPB1 (UniProt P24928); assay: other; affinity purification or IP with mass spectrometry; other
# [5] = target: High mobility group nucleosome-binding domain-containing protein 3 (UniProt Q15651); assay: other; cross-linking mass spectrometry; other
# [6] = target: Large ribosomal subunit protein eL34 (UniProt P49207); assay: other; cross-linking mass spectrometry; other
# [7] = target: Large ribosomal subunit protein eL8 (UniProt P62424); assay: other; cross-linking mass spectrometry; other
# [8] = target: Large ribosomal subunit protein uL2 (UniProt P62917); assay: other; cross-linking mass spectrometry; other
# [9] = target: Large ribosomal subunit protein eL6 (UniProt Q02878); assay: other; cross-linking mass spectrometry; other
# [10] = target: RNA polymerase II-associated factor 1 homolog (UniProt Q8N7H5); assay: other; cross-linking mass spectrometry; other
# RNA-binding protein 8A = RNA-binding protein 8A (UniProt Q9Y5S9); assay: other; cross-linking mass spectrometry; other
# [11] = target: Replication factor C subunit 5 (UniProt P40937); assay: other; cross-linking mass spectrometry; other
# Sequence of Replication factor C subunit 5 (P40937 whole entry): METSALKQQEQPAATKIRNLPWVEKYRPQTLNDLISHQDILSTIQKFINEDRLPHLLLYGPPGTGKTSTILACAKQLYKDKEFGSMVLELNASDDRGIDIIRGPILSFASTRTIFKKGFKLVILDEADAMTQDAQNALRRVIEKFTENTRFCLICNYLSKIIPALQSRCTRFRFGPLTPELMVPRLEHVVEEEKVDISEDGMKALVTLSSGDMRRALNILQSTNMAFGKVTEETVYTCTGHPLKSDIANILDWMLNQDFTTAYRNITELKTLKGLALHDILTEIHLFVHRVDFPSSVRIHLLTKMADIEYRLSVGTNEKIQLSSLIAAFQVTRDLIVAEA
# [12] = target: Retinoblastoma-binding protein 5 (UniProt Q15291); assay: other; cross-linking mass spectrometry; other
# [13] = target: Small ribosomal subunit protein eS6 (UniProt P62753); assay: other; cross-linking mass spectrometry; other
# [14] = target: Small ribosomal subunit protein uS14 (UniProt P62273); assay: other; cross-linking mass spectrometry; other
# [15] = target: Small ribosomal subunit protein uS7 (UniProt P46782); assay: other; cross-linking mass spectrometry; other
# [16] = target: Ubiquitin-ribosomal protein eS31 fusion protein (UniProt P62979); assay: other; cross-linking mass spectrometry; other
# [17] = target: DNA-directed RNA polymerase II subunit RPB9 (UniProt P36954); assay: other; affinity purification or IP with mass spectrometry; other
# [18] = target: DNA-directed RNA polymerase II subunit RPB2 (UniProt P30876); assay: other; affinity purification or IP with mass spectrometry; cross-linking mass spectrometry; other
# [19] = target: Actin, alpha skeletal muscle (UniProt P68133); assay: cross-link between two proteins; cross-linking mass spectrometry; other
# Sequence of Bromodomain-containing protein 3 (Q15059 whole entry): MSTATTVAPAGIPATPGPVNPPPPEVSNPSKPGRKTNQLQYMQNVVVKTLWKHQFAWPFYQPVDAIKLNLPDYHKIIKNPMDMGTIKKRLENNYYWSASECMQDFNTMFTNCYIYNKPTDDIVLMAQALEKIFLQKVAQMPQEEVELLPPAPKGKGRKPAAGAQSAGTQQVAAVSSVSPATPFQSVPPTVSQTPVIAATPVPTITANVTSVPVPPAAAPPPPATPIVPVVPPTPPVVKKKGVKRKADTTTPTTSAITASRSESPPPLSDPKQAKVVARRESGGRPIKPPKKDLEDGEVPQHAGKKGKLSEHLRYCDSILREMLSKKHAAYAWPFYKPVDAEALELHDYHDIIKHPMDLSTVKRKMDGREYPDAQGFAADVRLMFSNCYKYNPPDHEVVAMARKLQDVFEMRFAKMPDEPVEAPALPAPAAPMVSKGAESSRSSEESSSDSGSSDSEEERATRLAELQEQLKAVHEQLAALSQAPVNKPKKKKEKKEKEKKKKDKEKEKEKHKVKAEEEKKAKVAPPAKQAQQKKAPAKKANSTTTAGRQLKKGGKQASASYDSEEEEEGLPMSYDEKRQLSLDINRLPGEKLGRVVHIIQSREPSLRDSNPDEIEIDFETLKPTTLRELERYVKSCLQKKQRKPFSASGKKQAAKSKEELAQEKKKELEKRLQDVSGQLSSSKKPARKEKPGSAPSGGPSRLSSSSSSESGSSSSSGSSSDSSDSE
# Sequence of Histone-lysine N-methyltransferase 2A, Q03164 (Q03164 whole entry): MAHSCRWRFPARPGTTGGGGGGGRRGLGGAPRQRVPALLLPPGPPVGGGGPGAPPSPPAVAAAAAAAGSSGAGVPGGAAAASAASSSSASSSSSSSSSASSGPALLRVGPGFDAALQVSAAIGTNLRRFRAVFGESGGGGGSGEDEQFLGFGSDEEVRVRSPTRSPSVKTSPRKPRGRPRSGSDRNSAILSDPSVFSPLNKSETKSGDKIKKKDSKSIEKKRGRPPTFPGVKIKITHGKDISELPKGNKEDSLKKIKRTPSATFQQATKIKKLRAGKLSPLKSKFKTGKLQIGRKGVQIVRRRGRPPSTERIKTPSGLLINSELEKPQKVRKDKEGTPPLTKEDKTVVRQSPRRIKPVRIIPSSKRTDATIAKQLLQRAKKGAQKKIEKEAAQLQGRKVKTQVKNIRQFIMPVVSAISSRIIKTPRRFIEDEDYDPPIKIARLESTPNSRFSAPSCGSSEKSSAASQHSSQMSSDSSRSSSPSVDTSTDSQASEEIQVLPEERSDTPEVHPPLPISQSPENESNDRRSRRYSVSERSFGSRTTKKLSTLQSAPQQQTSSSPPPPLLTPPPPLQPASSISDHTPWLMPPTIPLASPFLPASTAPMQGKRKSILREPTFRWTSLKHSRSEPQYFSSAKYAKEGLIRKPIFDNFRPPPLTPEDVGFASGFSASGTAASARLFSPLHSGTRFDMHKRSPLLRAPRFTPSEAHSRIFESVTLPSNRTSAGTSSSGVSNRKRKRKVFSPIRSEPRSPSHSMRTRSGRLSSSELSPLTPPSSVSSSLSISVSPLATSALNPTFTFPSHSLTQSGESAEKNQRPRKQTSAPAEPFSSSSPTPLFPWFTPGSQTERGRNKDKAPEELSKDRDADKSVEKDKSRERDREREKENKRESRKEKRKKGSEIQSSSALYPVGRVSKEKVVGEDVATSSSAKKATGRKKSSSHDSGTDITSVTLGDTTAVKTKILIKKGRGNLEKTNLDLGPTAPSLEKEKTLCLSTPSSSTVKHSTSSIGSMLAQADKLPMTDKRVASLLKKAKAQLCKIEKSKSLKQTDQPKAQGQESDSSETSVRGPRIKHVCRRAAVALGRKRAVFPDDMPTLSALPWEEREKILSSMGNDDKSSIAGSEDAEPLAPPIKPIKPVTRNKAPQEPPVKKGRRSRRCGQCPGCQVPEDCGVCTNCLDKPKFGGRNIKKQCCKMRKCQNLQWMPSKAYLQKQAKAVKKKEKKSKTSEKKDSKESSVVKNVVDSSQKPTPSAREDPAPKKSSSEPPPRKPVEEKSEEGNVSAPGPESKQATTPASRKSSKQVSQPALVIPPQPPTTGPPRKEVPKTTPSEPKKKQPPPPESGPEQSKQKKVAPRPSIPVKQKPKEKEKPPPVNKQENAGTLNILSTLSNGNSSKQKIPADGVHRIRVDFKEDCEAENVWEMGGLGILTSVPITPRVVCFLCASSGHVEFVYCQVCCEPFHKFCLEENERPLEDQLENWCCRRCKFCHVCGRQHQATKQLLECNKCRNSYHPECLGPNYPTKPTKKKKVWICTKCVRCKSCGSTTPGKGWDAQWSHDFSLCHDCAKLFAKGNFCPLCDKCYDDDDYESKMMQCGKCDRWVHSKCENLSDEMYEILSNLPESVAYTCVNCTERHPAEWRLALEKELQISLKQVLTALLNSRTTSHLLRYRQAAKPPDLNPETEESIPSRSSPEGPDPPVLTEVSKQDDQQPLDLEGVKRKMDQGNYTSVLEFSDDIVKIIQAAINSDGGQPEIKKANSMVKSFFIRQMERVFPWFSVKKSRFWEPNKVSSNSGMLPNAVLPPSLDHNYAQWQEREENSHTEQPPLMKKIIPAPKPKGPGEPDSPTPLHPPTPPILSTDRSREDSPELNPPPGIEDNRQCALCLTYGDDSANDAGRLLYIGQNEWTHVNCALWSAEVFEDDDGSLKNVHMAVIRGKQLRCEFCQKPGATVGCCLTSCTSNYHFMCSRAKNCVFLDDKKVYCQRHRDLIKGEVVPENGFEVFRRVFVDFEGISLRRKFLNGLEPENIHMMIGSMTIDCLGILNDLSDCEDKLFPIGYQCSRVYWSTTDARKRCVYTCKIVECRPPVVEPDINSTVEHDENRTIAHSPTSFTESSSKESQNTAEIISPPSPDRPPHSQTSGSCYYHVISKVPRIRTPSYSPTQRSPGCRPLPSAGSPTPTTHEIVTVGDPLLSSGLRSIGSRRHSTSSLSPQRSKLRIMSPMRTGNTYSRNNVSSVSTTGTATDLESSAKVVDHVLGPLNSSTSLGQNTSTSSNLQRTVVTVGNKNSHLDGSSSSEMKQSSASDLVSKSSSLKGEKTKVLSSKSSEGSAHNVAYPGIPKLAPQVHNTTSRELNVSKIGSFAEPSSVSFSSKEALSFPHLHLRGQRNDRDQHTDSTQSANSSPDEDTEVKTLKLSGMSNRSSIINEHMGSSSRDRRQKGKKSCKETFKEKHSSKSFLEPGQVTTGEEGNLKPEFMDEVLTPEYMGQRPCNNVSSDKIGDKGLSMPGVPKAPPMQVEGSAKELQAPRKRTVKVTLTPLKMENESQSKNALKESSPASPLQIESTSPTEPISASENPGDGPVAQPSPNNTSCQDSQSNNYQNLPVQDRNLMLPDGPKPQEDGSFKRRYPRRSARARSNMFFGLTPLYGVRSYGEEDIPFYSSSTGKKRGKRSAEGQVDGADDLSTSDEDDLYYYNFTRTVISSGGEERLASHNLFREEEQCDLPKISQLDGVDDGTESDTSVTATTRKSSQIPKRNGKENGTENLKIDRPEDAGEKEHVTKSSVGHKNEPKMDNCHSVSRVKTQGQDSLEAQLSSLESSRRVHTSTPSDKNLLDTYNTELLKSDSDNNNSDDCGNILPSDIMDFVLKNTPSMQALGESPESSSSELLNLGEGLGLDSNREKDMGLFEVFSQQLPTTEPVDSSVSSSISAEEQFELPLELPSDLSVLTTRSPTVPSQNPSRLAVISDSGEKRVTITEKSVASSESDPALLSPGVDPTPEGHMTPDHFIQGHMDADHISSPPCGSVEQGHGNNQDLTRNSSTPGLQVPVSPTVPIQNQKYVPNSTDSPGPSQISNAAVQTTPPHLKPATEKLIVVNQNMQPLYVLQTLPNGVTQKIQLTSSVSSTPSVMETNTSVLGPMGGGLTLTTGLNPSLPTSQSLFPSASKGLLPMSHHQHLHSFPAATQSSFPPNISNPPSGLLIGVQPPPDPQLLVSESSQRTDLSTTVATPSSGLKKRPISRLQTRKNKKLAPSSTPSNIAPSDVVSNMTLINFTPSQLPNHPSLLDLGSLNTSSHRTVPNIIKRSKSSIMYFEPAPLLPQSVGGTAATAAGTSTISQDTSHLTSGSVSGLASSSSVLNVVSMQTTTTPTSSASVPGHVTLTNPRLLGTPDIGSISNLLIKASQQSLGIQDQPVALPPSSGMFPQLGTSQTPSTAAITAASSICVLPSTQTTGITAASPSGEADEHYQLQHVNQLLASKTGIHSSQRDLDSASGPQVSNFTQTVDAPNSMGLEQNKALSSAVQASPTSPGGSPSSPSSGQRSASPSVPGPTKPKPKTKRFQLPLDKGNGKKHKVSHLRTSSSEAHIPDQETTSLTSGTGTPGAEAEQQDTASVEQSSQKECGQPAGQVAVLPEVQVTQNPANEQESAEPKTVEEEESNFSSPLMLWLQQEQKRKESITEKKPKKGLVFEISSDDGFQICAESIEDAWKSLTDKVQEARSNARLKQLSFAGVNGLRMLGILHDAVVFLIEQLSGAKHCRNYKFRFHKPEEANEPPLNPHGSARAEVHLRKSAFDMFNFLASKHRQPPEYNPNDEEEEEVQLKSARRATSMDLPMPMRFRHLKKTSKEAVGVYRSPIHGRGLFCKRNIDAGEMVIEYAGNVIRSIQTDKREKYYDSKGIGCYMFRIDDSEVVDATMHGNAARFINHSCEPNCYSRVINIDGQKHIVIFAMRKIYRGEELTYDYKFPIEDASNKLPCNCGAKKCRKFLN
substance,measurement,setting,value
"Large ribosomal subunit protein uL1, P62906",listed as a hit,[1],yes
"Actin, cytoplasmic 1, P60709",listed as a hit,"Actin, cytoplasmic 2",yes
"Bromodomain-containing protein 4, O60885",listed as a hit,[2],yes
"DNA-directed RNA polymerase II subunit RPB4, O15514",listed as a hit,[3],yes
same,listed as a hit,[4],yes
"Non-histone chromosomal protein HMG-17, P05204",listed as a hit,[5],yes
"Large ribosomal subunit protein uL4, P36578",listed as a hit,[6],yes
same,listed as a hit,[7],yes
same,listed as a hit,[8],yes
"Large ribosomal subunit protein eL32, P62910",listed as a hit,[9],yes
"RNA polymerase-associated protein CTR9 homolog, Q6PD62",listed as a hit,[10],yes
"Parafibromin, Q6P1J9",listed as a hit,[10],yes
"Eukaryotic initiation factor 4A-III, P38919",listed as a hit,RNA-binding protein 8A,yes
"Replication factor C subunit 4, P35249",listed as a hit,[11],yes
"Histone-lysine N-methyltransferase 2A, Q03164",listed as a hit,[12],yes
"Small ribosomal subunit protein uS17, P62280",listed as a hit,[13],yes
"Small ribosomal subunit protein uS10, P60866",listed as a hit,[14],yes
"Small ribosomal subunit protein eS19, P39019",listed as a hit,[15],yes
"Small ribosomal subunit protein uS7, P46782",listed as a hit,[16],yes
"Small ribosomal subunit protein eS1, P61247",listed as a hit,[16],yes
"DNA-directed RNA polymerase II subunit RPB1, P24928",listed as a hit,[17],yes
same,listed as a hit,[18],yes
"Actin, cytoplasmic 2, P63261",listed as a hit,[19],yes
